PubChem BioAssay (NCATS)
“And” between values parts separate entries of the source, which are not always exact repeats. Equal entries are not always repeated. Inconclusive results are not listed. The source made the active and inactive calls. Calls come from the whole dose curve.

Test: qHTS Assay for Lipid Storage Modulators (AID 1519); for activity change, negative = inhibition: % is set by controls: 0 for no effect and ±100 for the full control effect
Conditions: Drosophila S3 cells, BODIPY lipid droplet/cell ratio, laser cytometry, cells loaded with oleic acid
Description: NIH Molecular Libraries Probe Production Centers Network [MLPCN]
NIH Chemical Genomics Center [NCGC]
Assay Submitter (PI): Beller, Mathias; Max-Planck-Institut fur Biophysikalische Chemie
NCGC Assay Overview: Storing lipids as a reservoir for energy or the anabolism of elementary metabolites is a common feature of probably all cells and is conserved from bacteria to humans. The universal cellular lipid storage organelle is the so-called lipid storage droplet (LD). Although ubiquitous, LDs share a simple structure composed of a hydrophobic core that harbors the storage lipids, which is shielded by a droplet-specific phospholipid monolayer to which proteins are attached. The current model of LD biogenesis involves an incorporation of the lipid core into the membrane leaflets of the endoplasmic reticulum (ER) followed by a subsequent budding-like maturation of a LD, which ultimately pinches off. Once released, LD volume can increase by localized lipogenesis or fusion of existing droplets. Storage lipids are re-mobilized enzymatically by lipase activity. Lipase regulation in the adipocyte is heavily studied and involves multiple components including catecholamine signaling, the LD-associated proteins Perilipin and comparative gene identification-58 (CGI-58) and at least two lipases named hormone sensitive lipase (HSL) and adipocyte triglyceride lipase (ATGL). LD regulation outside of the adipocyte is poorly understood and only few components are known. However, there is an urgent need to learn more about ectopic fat depots as mislocalized storage of lipids, for example in the liver or muscle, is an eminent health problem associated with insulin resistance or the metabolic syndrome. We developed a laser-scanning cytometer assay to enable 1,536-well screening and combined the results of the small molecules screen with an RNAi database based on lipid storage.
NCGC Assay Protocol Summary:
We dispensed 4 uL of cells at 1.25 x 10^6 cells/mL into LoBase Aurora COC 1,536-well plates (black walled, clear bottom) with a bottle-valve solenoid-based dispenser (Aurora) to obtain 5,000 cells/well. Triacsin C (Sigma-Aldrich T-4540), an inhibitor of long-chain fatty acyl CoA synthetase that blocks synthesis of triglycerides, was used as a positive control for lipid under-storage. A total of 23 nL of compound solution of different concentrations were transferred to the assay plates using a Kalypsys pin tool equipped with a 1,536-pin array containing 10-nL slotted pins (FP1S10, 0.457-mm diameter, 50.8 mm long; V&P Scientific). One microliter of oleic acid (400 uM) was added, and the plate was lidded with stainless steel rubber gasket lined lids containing pinholes. […] Fluorescence was detected by excitation of the fluorophores with a 488-nm laser on an Acumen Explorer (TTP Lab Tech). The total intensity in channel 1 (500-530 nm) reflected lipid droplet accumulation. […] The ratio of the total intensity in PMT channel 1 over total intensity of channel 3 was also calculated. Percent activity was computed relative to an internal control (100% inhibited lipid droplet deposition due to the presence of 20 uM Triacsin C), which was added to 32 wells/plate.

[1] = measured here: cell count channel max response
[2] = measured here: lipid channel max response

| Compound | activity change, negative = inhibition (at 25.7 µM (top of the series)) | activity change, negative = inhibition (at 57.5 µM (top of the series)) | max response [1] | max response [2] |
| --- | --- | --- | --- | --- |
| NC(N)=NS(=O)(=O)c1ccc(N)cc1 | -0.993% (inactive) | 6.41% (inactive) | 1.84% and 2.06% | -0.509% and 12.7% |
| NC(N)=NCCN1CCCCCCC1 | -2.42% (inactive) | 6.2% (inactive) | 3.46% and 15.5% | 0.449% and 29.6% |
| O=C(Cn1ccnc1[N+](=O)[O-])NCCO | -0.0007% (inactive) | 2.99% (inactive) | -9.52% and 14.9% | -8.62% and 19.4% |
| Cc1c(NC(=O)c2cccnc2)c(=O)n(-c2ccccc2)n1C | -1.84% (inactive) | 5.04% (inactive) | 3.68% and 18.2% | 4.21% and 26.8% |
| CC(=O)SC[C@@H](Cc1ccccc1)C(=O)NCC(=O)OCc1ccccc1 | -7.97% (inactive) | – | -8.69% | -18.1% |
| NCc1ccc(S(N)(=O)=O)cc1 | -2.86% (inactive) | 9.84% (inactive) | -7.52% and 18.9% | -8.55% and 31.3% |
| Cc1cc(NC(=O)C2=C(O)c3ccccc3S(=O)(=O)N2C)no1 | -0.235% (inactive) | – | -4.56% | -5.22% |
| C[C@@H]1CCC[C@H](C)N1 | -3.01% (inactive) | – | -4.31% | -8.89% |
| Cc1cccc(C(=O)O)c1O | – | 6.75% (inactive) | 1.99% | 8.34% |
| Cc1cc(O)cc(C)c1Cl | – | 11.1% (inactive) | -12.4% | 1.81% |
| NS(=O)(=O)c1cc(C2(O)NC(=O)c3ccccc32)ccc1Cl (stereo unspecified) | – | 3.99% (inactive) | 20% | 27% |
| NC(=O)c1ccc([N+](=O)[O-])cc1Cl | – | -1.34% (inactive) | -11.1% | -9.4% |
